# In PubChem BioAssay AID1159580 (chemical genetic matrix, 2015):
# Hit rate of the full screen: of about 5,500 compounds, about 2,000 (36%) were called active. Another 18% or so got no clear call; they are omitted. The list shows a part of the results. Unmarked numbers belong to inactive results. No stated cut-off is given here; in the data, active means normalized growth mostly below about 0.91 (no sharp cut-off); inconclusive means no clear call, values can overlap the other calls; inactive means mostly above about 0.92.
# Assay: chemical genetic growth profiling, strain panel (AID 1159580);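 further: tested at 20 µM; growth read once vehicle control cultures reached saturation at 30 °C; 1 = growth at the plate median or of vehicle wells; lower values mean less growth of the strain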
# Details: S. cerevisiae deletion strains, growth OD
# [1] = locus YAL013W, strain DEP1, active compounds read low
# [2] = locus YDL101C, strain DUN1, active compounds read low
# [3] = locus YDR150W, strain NUM1, active compounds read low
# [4] = locus YHR030C, strain SLT2, active compounds read low
# [5] = locus YJR075W, strain HOC1, active compounds read low
# [6] = locus YPL241C, strain CIN2, active compounds read low
compound,measurement,setting,value
CSC(=NC(=O)c1c(Cl)cccc1Cl)SC,normalized growth,[1],0.886 (active)
same,normalized growth,"locus YBR229C, strain ROT2, active compounds read low",0.856 (active)
same,normalized growth,[2],0.866 (active)
same,normalized growth,"locus YDL134C, strain PPH21, active compounds read low",0.782 (active)
same,normalized growth,[3],0.992
same,normalized growth,"locus YEL061C, strain CIN8, active compounds read low",0.781 (active)
same,normalized growth,"locus YGR078C, strain PAC10, active compounds read low",0.912 (active)
same,normalized growth,[4],0.194 (active)
same,normalized growth,"locus YHR087W, strain rtc3, active compounds read low",0.896 (active)
same,normalized growth,"locus YJL187C, strain SWE1, active compounds read low",0.82 (active)
same,normalized growth,"locus YJR043C, strain POL32, active compounds read low",0.904 (active)
same,normalized growth,[5],0.776 (active)
same,normalized growth,"locus YLR039C, strain RIC1, active compounds read low",0.284 (active)
same,normalized growth,"locus YLR058C, strain SHM2 (second series), active compounds read low",0.924 (active)
same,normalized growth,"locus YLR085C, strain ARP6, active compounds read low",0.332 (active)
same,normalized growth,"locus YLR262C, strain YPT6, active compounds read low",0.275 (active)
same,normalized growth,"locus YML094W, strain GIM5, active compounds read low",0.85 (active)
same,normalized growth,"locus YMR219W, strain ESC1, active compounds read low",0.932 (active)
same,normalized growth,"locus YMR263W, strain SAP30, active compounds read low",0.931
same,normalized growth,"locus YMR307W, strain GAS1, active compounds read low",0.177 (active)
same,normalized growth,"locus YNL128W, strain TEP1, active compounds read low",0.928
same,normalized growth,"locus YNL153C, strain GIM3, active compounds read low",0.852 (active)
same,normalized growth,"locus YNL298W, strain CLA4 (second series), active compounds read low",0.636 (active)
same,normalized growth,"locus YNL322C, strain KRE1, active compounds read low",0.925 (active)
same,normalized growth,"locus YNR030W, strain Alg12, active compounds read low",0.747 (active)
same,normalized growth,"locus YOL006C, strain TOP1, active compounds read low",0.541 (active)
same,normalized growth,"locus YPL055C, strain LGE1, active compounds read low",0.919
same,normalized growth,[6],0.663 (active)
same,normalized growth,"locus YPR135W, strain CTF4, active compounds read low",0.313 (active)
CSC(=NNc1ccccc1)NC(=O)c1c(Cl)cccc1Cl,normalized growth,"locus YAR019C, strain CDC15, active compounds read low",0.972
same,normalized growth,"locus YBL105C, strain PKC1, active compounds read low",0.967
same,normalized growth,"locus YBR135W, strain CKS1, active compounds read low",0.967
same,normalized growth,"locus YBR136W, strain MEC1, active compounds read low",0.972
same,normalized growth,"locus YBR160W, strain CDC28, active compounds read low",0.967
same,normalized growth,"locus YDL017W, strain CDC7, active compounds read low",0.981
same,normalized growth,"locus YDL028C, strain MPS1, active compounds read low",0.975
same,normalized growth,[2],0.974
same,normalized growth,"locus YDL108W, strain KIN28, active compounds read low",0.963
same,normalized growth,"locus YDL132W, strain cdc53, active compounds read low",0.98
same,normalized growth,"locus YDL214C, strain PRR2, active compounds read low",0.89
same,normalized growth,"locus YDR052C, strain DBF4, active compounds read low",0.975
same,normalized growth,"locus YDR054C, strain cdc34, active compounds read low",0.961
same,normalized growth,"locus YDR226W, strain ADK1, active compounds read low",0.969
same,normalized growth,"locus YDR477W, strain SNF1, active compounds read low",0.923
same,normalized growth,"locus YER123W, strain YCK3, active compounds read low",0.812
same,normalized growth,"locus YER133W, strain GLC7, active compounds read low",0.918
same,normalized growth,"locus YFL009W, strain cdc4, active compounds read low",0.972
same,normalized growth,"locus YFL029C, strain CAK1, active compounds read low",0.958
same,normalized growth,"locus YFR003C, strain YPI1, active compounds read low",0.971
same,normalized growth,"locus YFR019W, strain FAB1, active compounds read low",0.904
same,normalized growth,"locus YFR028C, strain CDC14, active compounds read low",0.967
same,normalized growth,"locus YGR040W, strain KSS1, active compounds read low",0.887
same,normalized growth,"locus YGR052W, strain FMP48, active compounds read low",0.951
same,normalized growth,"locus YGR092W, strain DBF2, active compounds read low",0.82
same,normalized growth,[4],0.909
same,normalized growth,"locus YHR079C, strain IRE1, active compounds read low",0.896
same,normalized growth,"locus YHR082C, strain KSP1, active compounds read low",0.938
same,normalized growth,"locus YHR205W, strain SCH9, active compounds read low",0.921
same,normalized growth,"locus YIL147C, strain SLN1, active compounds read low",0.975
same,normalized growth,"locus YJL095W, strain BCK1, active compounds read low",0.902
same,normalized growth,"locus YJL128C, strain PBS2, active compounds read low",0.945
same,normalized growth,"locus YJL157C, strain FAR1, active compounds read low",0.886
same,normalized growth,"locus YJR016C, strain ILV3, active compounds read low",0.966
same,normalized growth,"locus YJR066W, strain TOR1 (second series), active compounds read low",0.904
same,normalized growth,"locus YJR066W, strain TOR1, active compounds read low",0.968
same,normalized growth,"locus YKL048C, strain ELM1, active compounds read low",0.882
same,normalized growth,"locus YKL067W, strain YNK1, active compounds read low",0.892
same,normalized growth,"locus YKL101W, strain HSL1, active compounds read low",0.867
same,normalized growth,"locus YKL193C, strain SDS22, active compounds read low",0.969
same,normalized growth,"locus YKL203C, strain TOR2, active compounds read low",0.969
same,normalized growth,"locus YLR113W, strain HOG1, active compounds read low",0.738 (active)
same,normalized growth,"locus YLR133W, strain CKI1, active compounds read low",0.872
same,normalized growth,"locus YLR403W, strain SFP1, active compounds read low",0.897
same,normalized growth,"locus YML070W, strain DAK1, active compounds read low",0.806
same,normalized growth,"locus YMR001C, strain CDC5, active compounds read low",0.965
same,normalized growth,"locus YMR205C, strain PFK2 (second series), active compounds read low",0.887
same,normalized growth,"locus YMR277W, strain FCP1, active compounds read low",0.975
same,normalized growth,"locus YNL006W, strain LST8, active compounds read low",0.97
same,normalized growth,"locus YNL020C, strain ARK1, active compounds read low",0.88
same,normalized growth,"locus YNL161W, strain CBK1, active compounds read low",0.979
same,normalized growth,"locus YNL183C, strain NPR1, active compounds read low",0.927
same,normalized growth,"locus YNL207W, strain RIO2, active compounds read low",0.97
same,normalized growth,"locus YNL222W, strain SSU72, active compounds read low",0.961
same,normalized growth,"locus YNL307C, strain MCK1 (second series), active compounds read low",0.817
same,normalized growth,"locus YOL078W, strain AVO1, active compounds read low",0.968
same,normalized growth,"locus YOL136C, strain PFK27, active compounds read low",0.842
same,normalized growth,"locus YOR061W, strain CKA2, active compounds read low",0.798
same,normalized growth,"locus YOR119C, strain RIO1, active compounds read low",0.961
same,normalized growth,"locus YOR231W, strain MKK1, active compounds read low",0.82
same,normalized growth,"locus YOR329C, strain SCD5, active compounds read low",0.976
same,normalized growth,"locus YPL031C, strain PHO85, active compounds read low",0.917
same,normalized growth,"locus YPL153C, strain RAD53, active compounds read low",0.91
same,normalized growth,"locus YPL204W, strain HRR25, active compounds read low",0.906
same,normalized growth,"locus YPL209C, strain IPL1, active compounds read low",0.972
same,normalized growth,"locus YPL256C, strain CLN2, active compounds read low",0.814 (active)
same,normalized growth,"locus YPR025C, strain CCL1, active compounds read low",0.968
same,normalized growth,"locus YPR106W, strain ISR1, active compounds read low",0.955
same,normalized growth,"locus YPR111W, strain DBF20, active compounds read low",0.948
same,normalized growth,"strain NNK1, active compounds read low",0.964
same,normalized growth,"strain TSCII, active compounds read low",0.968
NC(N)=NC(=O)Cc1c(Cl)cccc1Cl,normalized growth,[1],1.01
same,normalized growth,"locus YAL040C, strain CLN3, active compounds read low",0.979
same,normalized growth,"locus YCL061C, strain MRC1 (second series), active compounds read low",1
same,normalized growth,[3],0.997
same,normalized growth,"locus YDR363W, strain ESC2, active compounds read low",0.997
same,normalized growth,"locus YER002W, strain NOP16, active compounds read low",1.04
same,normalized growth,[5],1
same,normalized growth,"locus YNL175C, strain NOP13, active compounds read low",0.996
same,normalized growth,"locus YNL197C, strain WHI3, active compounds read low",1.02
same,normalized growth,"locus YNL224C, strain SQS1, active compounds read low",0.971
same,normalized growth,"locus YOR083W, strain WHI5 (second series), active compounds read low",1.01
same,normalized growth,[6],1
